# CYP2C19 activ – human CYP2C19 activators, primary screen, biochemical, luminescence | Cytochrome P450 2C19 (Homo sapiens), P33261 | recombinant CYP2C19, luciferin-H EGE luminescence; hits give high values; 0 = fully inhibited enzyme, 1 = untreated enzyme | activation factor at 5 µM | 96,000 tested, under 10 active;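 active = activation factor of at least 2 at 5 µM in the primary screen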
# Target sequence (P33261 whole entry, looked up): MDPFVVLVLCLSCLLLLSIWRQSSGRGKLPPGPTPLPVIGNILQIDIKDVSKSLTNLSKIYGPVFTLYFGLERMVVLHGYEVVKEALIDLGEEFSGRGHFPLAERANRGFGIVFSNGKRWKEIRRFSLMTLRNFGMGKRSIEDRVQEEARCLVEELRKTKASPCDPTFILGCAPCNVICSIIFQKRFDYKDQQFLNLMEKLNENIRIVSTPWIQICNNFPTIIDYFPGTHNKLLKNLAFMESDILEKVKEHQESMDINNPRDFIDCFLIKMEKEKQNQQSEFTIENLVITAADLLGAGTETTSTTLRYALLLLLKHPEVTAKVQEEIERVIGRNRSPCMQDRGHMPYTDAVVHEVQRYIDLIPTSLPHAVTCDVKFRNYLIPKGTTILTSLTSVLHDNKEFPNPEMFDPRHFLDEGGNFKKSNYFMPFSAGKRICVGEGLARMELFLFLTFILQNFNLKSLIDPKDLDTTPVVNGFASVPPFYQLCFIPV
# CYP2C9 activ – human CYP2C9 activators, primary screen, biochemical, luminescence; Cytochrome P450 2C9 (Homo sapiens), P11712; recombinant CYP2C9, luciferin-H conversion; hits give high values; factor 1 = untreated enzyme, 0 = blocked; activation factor at 5 µM; 1.4% of 96,000 active;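 active = activation factor of 2 or more for CYP2C9 at a 5 µM dose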
# CYP2C9 inh – blockers of cytochrome P450 2C9 activity – biochemical, luminescence, ADME assay, primary screen. P11712. CYP2C9 Supersomes, luciferin-H conversion. inhibition, % at 5 µM. 20% of 96,000 active. AID 777, 2007;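 active = blocking of liver enzyme CYP2C9 beyond about 50% at 5 µM, limit read from the data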
# CYP2C19 inhib – blockers of cytochrome P450 2C19 activity – biochemical, luminescence, ADME assay, primary screen | P33261 | inhibition, % at 5 µM | AID 778, 2007 | 21% of 96,000 active | CYP2C19 Supersomes, luciferin-H EGE luminescence, 30 min;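 active = CYP2C19 inhibition above a set limit at 5 µM in the primary screen, cut at about 50% in these data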
# Cav32 inh – Cav3.2 calcium influx blockers – cell-based, Fluo-4 calcium fluorescence, FDSS, MLSMR library, primary screen; Voltage-dependent T-type calcium channel subunit alpha-1H (Homo sapiens), O95180; Cav3.2-expressing cells; hits give low values; B-score at 10 µM; 4% of 100,000 active; AID 449739, 2010;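 active = single-dose well whose peak fluorescence ratio is a statistical outlier from its plate by either plate-standardised score or position-corrected B-score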
# Numbers stand for hits; n = inactive; x = no result shown. In the library only some 27% were active in any assay of this set; here they are far more common.
SMILES,CYP2C19 activ,CYP2C9 activ,CYP2C9 inh,CYP2C19 inhib,Cav32 inh
CC(=O)c1c(OCC(=O)O)ccc2c(C)cc(=O)oc12,n,n,n,n,n
Cc1cccc(S(=O)(=O)Nc2nc3ccccc3nc2NCc2ccco2)c1,n,n,95,n,x
CC(C)c1ccc2nc3sc(C(=O)N4CCc5ccccc5C4)c(N)c3cc2c1,n,n,51,n,n
O=C1CC(c2ccco2)Cc2nc(N3CCN(Cc4ccc5c(c4)OCO5)CC3)ncc21 (stereo not given),n,n,n,n,n
Nc1nonc1C(=O)NCCNCc1ccccc1OCc1ccccc1F,n,n,n,n,-6.1
C=CCNS(=O)(=O)c1ccc(OC)c(C)c1,n,2.7,n,n,n
N#Cc1c(Cc2cccc3ccccc23)nn(CCO)c1N,x,x,x,x,n
O=C(NCCN1CCN(c2ccccc2)CC1)C1CCN(S(=O)(=O)c2cccc3nonc23)CC1,n,n,n,52.2,n
COc1ccc(-n2c(Cc3cccn3C)nnc2SCC(=O)NC2CCCCC2)cc1,n,n,n,n,n
Clc1ccc(-c2nnsc2SCc2ccccc2)cc1,n,n,n,n,n
CCCc1[nH]n(-c2nc3ccccc3s2)c(=O)c1C=NCC(C)C,n,n,51,n,n
CC1SC(=NC(=O)C(C)N2C(=O)c3ccccc3C2=O)NC1=O (stereo not given),x,x,x,x,n
Cc1cccc(N2CSC3=C(C#N)C(c4ccc(C)o4)CC(=O)N3C2)c1 (stereo not given),n,n,86,n,n
N#Cc1c(N2CCCCC2)nc(N2CCCCC2)c2c1CCN(Cc1ccccc1)C2,n,n,96,68,n
C=CCn1c(COc2ccccc2)nnc1SCC(=O)C(C)(C)C,n,n,n,64.9,n
COc1ccc(CN2CCC(C(=O)N3CCN(c4ccccc4F)CC3)CC2)cc1OC,x,x,x,x,n
Cc1cc(C)n(CC(O)Cn2c3ccc(Br)cc3c3cc(Br)ccc32)c(=O)n1 (stereo not given),n,n,69,n,n
Cc1c(C)c2ccc(OC3CCCCC3=O)cc2oc1=O (stereo not given),n,n,n,n,x
Cc1nc2ncnn2c(C)c1CCC(=O)NCc1ccc2c(c1)OCO2,n,n,n,n,n
CCCc1[nH]c(=O)c(C#N)c2c1CCCC2,n,n,n,n,n
O=c1[nH]nc(Cc2ccc(-c3ccc(Cl)cc3)o2)c2ccccc12,n,n,n,n,n
CSc1nc(N)nc(SCC(=O)C(C)(C)C)c1C#N,n,n,73.2,n,x
Cc1cc(Nc2nnnn2-c2ccccc2)n(-c2ccccc2)n1,n,n,n,n,n
CCOC(=O)C1CCN(C(=O)CC(NS(=O)(=O)c2ccc(OC)cc2)C(C)C)CC1 (stereo not given),n,n,n,n,n
O=C(CN(C1CCCCC1)C1CCCCC1)N1CCc2ccccc2C1,n,n,65,76,-5.8
SMILES,CYP2C19 activ,CYP2C9 activ,CYP2C9 inh,CYP2C19 inhib,Cav32 inh
CC(Cc1cccs1)NC(=O)Nc1ccc(Cl)c(Cl)c1 (stereo not given),n,n,69,73,x
Cc1nc2cc(N3CCCCC3)c(NC(=O)c3ccncc3)cc2c(=O)n1Cc1ccc(Cl)cc1,n,n,74,n,x
O=C(COC(=O)CCC(=O)c1cccs1)Nc1cc(S(=O)(=O)N2CCOCC2)ccc1Cl,n,n,79.8,n,n
O=C(CCN1CCN(c2ccccc2)CC1)Nc1nccs1,n,n,n,n,n
CCOC(=O)N1CCC(NC(=O)c2cnn3c(C(F)(F)F)cc(-c4cccc(OC)c4)nc23)CC1,n,n,58,61,n
CC(=O)Nc1nc2cc3c(cc2s1)OCO3,n,n,n,64,n
O=[N+]([O-])c1ccc(C2CCCC/C2=N\OCc2cccc(F)c2)c([N+](=O)[O-])c1 (stereo not given),n,n,n,n,x
Oc1ccc(N=Nc2n[nH]c(-c3ccc(Cl)cc3)n2)cc1,n,2,n,n,n
Cc1nc2cc(NC(=O)NCCC3=CCCCC3)ccc2o1,n,n,n,n,n
Cc1ccc2cccc(S(=O)(=O)N3CCN(c4cccc(Cl)c4)CC3)c2n1,n,n,n,92.0,n
O=C(C1=C[C@@H](c2ccccc2)C[C@@H](OCCCCO)O1)N1CCOCC1,x,x,x,x,n
CCNC(=O)COc1ccc(Br)cc1Cl,n,n,57,73,n
COC(=O)c1c(NC(=O)CSc2nnc(-c3cccnc3)n2Cc2ccco2)sc(C)c1C,n,n,85.3,83.5,x
CCCCNC(=S)Nc1ccccc1F,n,n,n,n,n
CCOC(=O)c1c(C)nc2c(c1-c1cc(OC)c(OC)c(OC)c1)C(=O)c1ccccc1-2,n,n,n,n,n

# High-throughput results: PubChem, several laboratories
